A short description of experiment [1]: optical density shifts of acrAB sulA E. coli – strain DRC41, OD650, 48 h, E. coli filamentation inducer project, primary screen (AID 1152).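 Note: E. coli MC1000 strain DRC41 lacking acrAB efflux pump and sulA.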 Conditions: higher = more signal, called active from +8 up or from −8 down.
Experiment [2] can be described thus: probe aLefty1 binding on compound microarray – biochemical, small-molecule microarray, 635/667 nm fluorescence, primary screen (AID 1153).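 Note: score merges spot fluorescence with signal-to-noise ratio from the scanned slide images.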 Conditions: higher = more signal.
Experiment [3] can be described thus: plasmodial surface anion channel blockers, osmotic lysis – cell-based, P. falciparum Indochina, OD700, 1 h, primary screen (AID 1154). Conditions: P. falciparum Indochina infected RBC osmotic lysis, higher = more signal, called active from +8 up or from −8 down.
Experiment [4] is described as follows: plasmodial surface anion channel blockers, osmotic lysis – cell-based, P. falciparum Indochina, OD700, 2 h, primary screen (AID 1155).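 Note: lysis reports solute entry through the parasite surface anion channel PSAC.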 The following applies: P. falciparum Indochina infected erythrocytes, higher = more signal, called active from +8 up or from −8 down.
Experiment [5] in a line: changes in parasitized red cell lysis, either direction – P. falciparum Indochina, OD700, 3 h, PSAC antagonist project, primary screen (AID 1156). Conditions: P. falciparum-infected erythrocytes, osmotic lysis, higher = more signal, called active from +8 up or from −8 down.
Experiment [6] is described as follows: plasmodial surface anion channel blockers, osmotic lysis – cell-based, P. falciparum Indochina, OD700, 18 h, primary screen (AID 1157). The following applies: P. falciparum Indochina infected erythrocytes, osmotic lysis OD700, 18 h; higher = more signal, called active from +8 up or from −8 down.
Experiment [7] can be described thus: S6 kinase pathway phospho-S6 level changes – cell-based, A549, cytoblot, luminescence, serum-stimulated, primary screen (AID 1158).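 Note: serum-stimulated A549 lung adenocarcinoma cells; signal is phosphorylated S6 detected by cytoblot immunostaining with HRP secondary.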 The following applies: 5 h, higher = more signal.
Experiment [8] deals with NADPH oxidase 2 (Homo sapiens) (UniProt P04839). The experiment in a line: compounds shifting NOX2 Amplex Red fluorescence – cell-based, HEK293-NOX2, PMA-stimulated, NOX inhibitor project, primary screen (AID 1159). Note: test concentration not given here. The following applies: 45 min, higher = more signal, called active from +8 up or from −8 down.
NADPH oxidase 2 (Homo sapiens), sequence (P04839 whole entry, looked up): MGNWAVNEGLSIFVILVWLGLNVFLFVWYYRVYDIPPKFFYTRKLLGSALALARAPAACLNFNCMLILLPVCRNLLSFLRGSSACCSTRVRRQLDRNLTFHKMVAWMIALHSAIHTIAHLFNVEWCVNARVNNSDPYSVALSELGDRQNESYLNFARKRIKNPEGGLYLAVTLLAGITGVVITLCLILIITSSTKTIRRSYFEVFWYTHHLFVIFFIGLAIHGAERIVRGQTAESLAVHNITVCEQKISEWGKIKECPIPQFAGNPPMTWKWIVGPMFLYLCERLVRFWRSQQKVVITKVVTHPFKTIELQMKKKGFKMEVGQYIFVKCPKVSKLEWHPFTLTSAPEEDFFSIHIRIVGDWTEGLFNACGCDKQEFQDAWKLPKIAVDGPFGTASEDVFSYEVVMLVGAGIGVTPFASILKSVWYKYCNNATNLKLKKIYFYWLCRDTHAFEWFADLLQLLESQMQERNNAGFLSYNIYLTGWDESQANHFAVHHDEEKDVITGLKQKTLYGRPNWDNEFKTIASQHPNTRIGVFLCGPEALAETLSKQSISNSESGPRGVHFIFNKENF
Experiment [9] has as its target NADPH oxidase 4 (Homo sapiens) (UniProt Q9NPH5). Kind of experiment: compounds shifting NOX4 Amplex Red fluorescence – cell-based, HEK293-NOX4, tetracycline-induced, NOX inhibitor project, primary screen (AID 1160). The following applies: HEK293-NOX4, Amplex Red H2O2 fluorescence, 45 min; higher = more signal, called active from +8 up or from −8 down.
In experiment [10] the target is NADPH oxidase 5 (Homo sapiens) (UniProt Q96PH1). The experiment in a line: compounds shifting NOX5 Amplex Red fluorescence – cell-based, HEK293-NOX5, NOX inhibitor project, primary screen (AID 1161). The following applies: HEK293-NOX5, ionomycin, 45 min, higher = more signal.
NADPH oxidase 5 (Homo sapiens), sequence (Q96PH1 whole entry, looked up): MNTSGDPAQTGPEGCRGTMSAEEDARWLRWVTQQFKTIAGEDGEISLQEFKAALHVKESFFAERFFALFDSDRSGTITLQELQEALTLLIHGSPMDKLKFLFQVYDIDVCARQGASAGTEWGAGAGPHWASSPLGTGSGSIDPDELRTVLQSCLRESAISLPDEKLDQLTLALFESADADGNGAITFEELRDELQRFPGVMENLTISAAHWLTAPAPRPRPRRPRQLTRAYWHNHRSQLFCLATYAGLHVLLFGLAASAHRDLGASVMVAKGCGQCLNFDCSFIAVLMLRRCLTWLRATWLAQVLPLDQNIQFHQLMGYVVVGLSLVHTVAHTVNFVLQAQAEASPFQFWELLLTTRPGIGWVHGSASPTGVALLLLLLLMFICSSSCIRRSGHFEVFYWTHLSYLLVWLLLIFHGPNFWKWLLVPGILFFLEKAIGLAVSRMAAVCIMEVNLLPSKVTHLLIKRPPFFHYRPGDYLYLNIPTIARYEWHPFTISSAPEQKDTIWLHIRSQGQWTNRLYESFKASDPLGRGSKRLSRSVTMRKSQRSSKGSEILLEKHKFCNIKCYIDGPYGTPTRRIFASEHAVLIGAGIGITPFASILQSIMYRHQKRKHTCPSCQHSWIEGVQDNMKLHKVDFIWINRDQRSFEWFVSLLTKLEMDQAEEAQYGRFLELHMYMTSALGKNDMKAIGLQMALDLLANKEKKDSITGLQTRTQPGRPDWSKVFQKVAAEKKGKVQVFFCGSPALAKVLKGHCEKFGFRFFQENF
Experiment [11] is described as follows: compound effects on lung adenocarcinoma cell viability – A549, calcein-AM fluorescence, 48 h, basal, profiling panel (AID 1162). Note: test concentration not given here. The following applies: higher = more signal.
Experiment [12] can be described thus: compound effects on differentiated 3T3-L1 adipocyte viability – cell-based, 3T3-L1 adipocytes, calcein-AM fluorescence, 48 h, basal, profiling panel (AID 1163). Note: test concentration not given here. The following applies: 3T3-L1 adipocytes viability, higher = more signal.
Experiment [13] can be described thus: compound effects on hepatocellular carcinoma cell viability – HepG2, calcein-AM fluorescence, 48 h, basal, profiling panel (AID 1164). Note: test concentration not given here. The following applies: higher = more signal.
Experiment [14] can be described thus: compound effects on multiple myeloma cell viability – MM1S, calcein-AM fluorescence, 48 h, basal, profiling panel (AID 1165).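 Note: viability of MM1S multiple myeloma cells under basal unstimulated conditions; test concentration not given here.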 The following applies: higher = more signal.
Experiment [15] in a line: calcein-AM signal in unstimulated myeloma cells – cell-based, calcein-AM fluorescence, 48 h, PK04 Diversity Set, profiling panel (AID 1166).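 Note: cells grown under basal conditions without added stimulus; test concentration not given here.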 Conditions: RPMI8226 myeloma viability, higher = more signal.
Experiment [16] can be described thus: JC-1 mitochondrial signal, unstimulated HepG2 cells – cell-based, JC-1 fluorescence, 24 h, 100 nL compound, profiling panel (AID 1167). Note: test concentration not given here. The following applies: HepG2 mitochondrial potential, higher = more signal.
Experiment [17] in a line: JC-1 mitochondrial signal, unstimulated adipocytes – cell-based, JC-1 fluorescence, 3T3-L1 adipocytes, 24 h, 100 nL compound, profiling panel (AID 1168). Note: test concentration not given here. Conditions: JC-1 mitochondrial fluorescence, higher = more signal, called active from +8 up or from −8 down.
A short description of experiment [18]: JC-1 mitochondrial signal, unstimulated myeloma cells – cell-based, JC-1 fluorescence, RPMI8226, 24 h, 100 nL compound, profiling panel (AID 1169). Note: test concentration not given here. Conditions: JC-1 mitochondrial potential fluorescence, higher = more signal.
Experiment [19] can be described thus: JC-1 mitochondrial signal, unstimulated MM1S myeloma – cell-based, JC-1 fluorescence, 24 h, 100 nL compound, profiling panel (AID 1170). Note: test concentration not given here. The following applies: MM1S mitochondrial potential, higher = more signal.
The nature of experiment [20]: resazurin metabolic signal in A549 cells – cell-based, resazurin fluorescence, 24 h, PK04 Diversity Set, profiling panel (AID 1171). Note: test concentration not given here. The following applies: A549 viability, higher = more signal, called active from +8 up or from −8 down. In general terms: The colour change of resazurin is a common sign of viable cells or microbes.

SMILES strings stand for the structures. Active and inactive are the calls of the source.

NADPH oxidase 4 (Homo sapiens), sequence (Q9NPH5 whole entry, looked up): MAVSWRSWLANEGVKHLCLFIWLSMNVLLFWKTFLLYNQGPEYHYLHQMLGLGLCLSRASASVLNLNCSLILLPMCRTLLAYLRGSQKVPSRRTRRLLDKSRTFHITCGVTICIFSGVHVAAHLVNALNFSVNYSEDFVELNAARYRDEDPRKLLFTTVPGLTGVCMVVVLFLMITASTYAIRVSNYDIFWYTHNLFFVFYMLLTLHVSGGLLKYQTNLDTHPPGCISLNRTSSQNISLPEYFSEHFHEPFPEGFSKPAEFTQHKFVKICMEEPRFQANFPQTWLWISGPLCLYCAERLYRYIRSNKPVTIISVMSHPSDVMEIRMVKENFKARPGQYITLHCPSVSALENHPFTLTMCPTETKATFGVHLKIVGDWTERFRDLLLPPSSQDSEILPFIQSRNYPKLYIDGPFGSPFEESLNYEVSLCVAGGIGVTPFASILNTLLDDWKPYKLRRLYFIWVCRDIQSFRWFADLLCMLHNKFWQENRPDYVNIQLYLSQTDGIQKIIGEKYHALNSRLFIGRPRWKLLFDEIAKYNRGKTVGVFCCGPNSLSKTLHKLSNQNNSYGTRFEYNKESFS

Take `CN(C)CCCCNC(=O)[C@H]1C[C@H]2C(=O)N[C@@H](CCCCN(C)C)C(=O)N2[C@H]1c1cccc(OCCO)c1`: the z-score is 0.357 (inactive) in experiment [1]; 0.72 (inactive) in [3]; -0.0174 (inactive) in experiment [4]; -0.71 (inactive) in [5]; -0.0919 (inactive) in experiment [6]; -0.518 in [7]. Further, the z-score in [8] was 0.731 (inactive); in experiment [9], 0.756 (inactive); in experiment [10], -0.151; in experiment [11], -0.317; in experiment [12] it was 0.0593; in [13], -0.269. Moreover, the z-score in [14] was -0.0355; in experiment [15], 0.495; in experiment [16] it was 0.13; in experiment [17], 0.429 (inactive); in experiment [18] it was 0.426; in [19], 0.23. In experiment [20], the z-score was 0.471 (inactive). In addition, the composite z-score in experiment [2] is -0.546.
With `CCOC(=O)C[C@H]1[C@H](OC(=O)c2ccc(C(=O)c3ccccc3)cc2)[C@@H](NC(=O)c2ccc3ccccc3c2)c2cc(OCCCO)ccc2N1C(=O)c1ccccc1`, the z-score in [1] was -0.558 (inactive); in [3] it was 0.137 (inactive); in experiment [4] it was -0.0012 (inactive); in experiment [5] it was -0.97 (inactive); in experiment [6] it was 0.189 (inactive); in [7], -0.357. Further, the z-score was 0.311 (inactive) in [8]; 0.945 (inactive) in experiment [9]; 1.06 in experiment [10]; -0.0566 in experiment [11]; 0.202 in experiment [12]; -0.458 in experiment [13]. Also, the z-score in experiment [14] is 0.0736; in experiment [15], -0.602; in experiment [16], -0.245; in [17] it was -1.1 (inactive); in [18] it was 0.314; in experiment [19], 0.184. Further, the z-score in [20] was -0.412 (inactive). Also, the composite z-score in experiment [2] was -0.0134.
Take `[N-]=[N+]=NCc1ccccc1[C@H]1OC(c2ccc(OCCCO)cc2)=N[C@@]1(CCS(=O)(=O)c1ccccc1)C(N)=O`: the z-score in [1] was -0.56 (inactive); in [3] it was 24.1 (active); in [4], 6.95 (inactive); in [5], 1.56 (inactive); in [6] it was 0.764 (inactive); in experiment [7], 0.273. Moreover, the z-score in experiment [8] is 1.39 (inactive); in experiment [9], 2.23 (inactive); in [10] it was 1.78; in experiment [11], -0.733; in experiment [12] it was 0.0036; in experiment [13], -0.423. In addition, the z-score is -1.83 in [14]; -0.973 in experiment [15]; -2.13 in experiment [16]; -1.36 (inactive) in [17]; -0.397 in [18]; -0.606 in [19]. Also, in experiment [20], the z-score is 0.547 (inactive). Further, in experiment [2], the composite z-score was determined as 0.345.
For `O=c1cccc(-c2cccc(Cl)c2)o1`, the z-score in [1] is 0.457 (inactive); in experiment [3], 25.8 (active); in experiment [4], 10.2 (active); in experiment [5] it was -0.51 (inactive); in experiment [6], 1.27 (inactive); in experiment [7] it was -0.717. The z-score in experiment [8] is -0.16 (inactive); in experiment [9], -1.92 (inactive); in experiment [10] it was -0.541; in [11] it was -1.09; in experiment [12] it was -0.164; in experiment [13], -0.0227. The z-score was -0.345 in experiment [14]; -0.895 in experiment [15]; -0.687 in experiment [16]; 0.308 (inactive) in experiment [17]; 0.86 in [18]; -0.024 in experiment [19]. Also, in [20], the z-score was 0.0053 (inactive). Also, in experiment [2], the composite z-score was -0.0057.
For `O=C(O)[C@H]1C[C@H]2C(=O)N3CCC[C@H]3C(=O)N2[C@H]1c1cccc(OCCO)c1`, the z-score in [1] was 0.71 (inactive); in [3] it was 6.65 (inactive); in experiment [4] it was 1.08 (inactive); in [5] it was -1.69 (inactive); in [6], 0.619 (inactive); in experiment [7], 0.557. The z-score in [8] is -0.117 (inactive); in experiment [9], -0.0548 (inactive); in experiment [10], 1.24; in experiment [11], 1.67; in experiment [12], -0.156; in [13] it was 0.601. Further, the z-score in [14] is 0.792; in experiment [15] it was -0.8; in [16], 1.96; in experiment [17], -0.652 (inactive); in experiment [18], -0.77; in experiment [19] it was -0.568. Further, the z-score in [20] is 1.04 (inactive). Also, the composite z-score in [2] is -0.017.
